Measurements taken from PubChem BioAssay AID1851 (National Center for Advancing Translational Sciences (NCATS), 2009).
“And” between values parts separate entries of the source, which are not always exact repeats. Equal values may be shown once. Hit rate of the full screen: of about 16,000 compounds, about 5,100 (32%) were called active. About 25% were inconclusive and are not listed. This is one part of the list. Values without a mark were called inactive. The call rests on the fitted dose curve; in most records, active means well fitted curve in the direction sought with a large enough effect; inconclusive means small, poorly fitted or top-dose-only effect, or effect the other way; inactive means no such curve, though single readings can be large or run the other way.

molecular target: Cytochrome P450 3A4 (Homo sapiens) (UniProt P08684); experiment: Cytochrome panel assay with activity outcomes; details: recombinant CYP, pro-luciferin dealkylation, luminescence, p450-cyp3a4; series mostly up to 57.1 µM
On the % scale 0 is the no-effect control and ±100 the full control effect.

Sequence of Cytochrome P450 3A4 (Homo sapiens) (P08684 whole entry, looked up): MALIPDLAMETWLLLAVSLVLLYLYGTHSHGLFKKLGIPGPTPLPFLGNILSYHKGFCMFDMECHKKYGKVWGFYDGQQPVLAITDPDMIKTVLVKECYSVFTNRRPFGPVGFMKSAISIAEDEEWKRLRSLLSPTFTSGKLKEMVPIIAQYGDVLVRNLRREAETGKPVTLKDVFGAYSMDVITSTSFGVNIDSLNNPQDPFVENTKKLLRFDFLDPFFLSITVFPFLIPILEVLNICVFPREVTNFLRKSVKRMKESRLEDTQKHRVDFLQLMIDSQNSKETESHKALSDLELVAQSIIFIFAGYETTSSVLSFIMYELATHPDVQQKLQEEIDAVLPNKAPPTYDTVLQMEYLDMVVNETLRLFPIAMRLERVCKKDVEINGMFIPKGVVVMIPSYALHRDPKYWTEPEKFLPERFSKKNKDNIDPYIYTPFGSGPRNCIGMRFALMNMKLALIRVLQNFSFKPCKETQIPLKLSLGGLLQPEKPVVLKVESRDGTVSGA

Q: With `Cc1cc(/C=C(/C#N)C(=O)Nc2ccccc2)c(C)n1-c1cccnc1` as the compound, how does the AC50 read?
A: inactive

Q: `Cn1nccc1C(=O)Nc1ccc(Cl)cc1` was tested. Which AC50 did it give?
A: inactive

Q: For `O=C(CCc1ccccc1)Nc1ncn[nH]1`, which AC50 is on record?
A: inactive

Q: With `C[C@@]1(C(NC(=O)c2ccc(-c3ccccc3)cc2)c2ccc(Cl)cc2)C[C@H]1C1CCCCC1` (some centres undefined) as the compound, how does the AC50 read?
A: inactive

Q: With `Cc1cc(C(F)F)n2ncc(C(=O)NCc3ccccc3C(F)(F)F)c2n1` as the compound, how does the AC50 read?
A: inactive

Q: With `COc1ccc(NC(=O)CSc2nnc(C3CC3)n2-c2ccccc2)cc1` as the compound, how does the AC50 read?
A: 3.16 µM (active)

Q: `O=C(O)c1ccccc1Nc1cccc(OCc2ccc3ccccc3n2)c1` was tested. Which AC50 did it give?
A: 1.58 µM (active)

Q: For `COCCNC(=O)CSc1nc2ccc(N3CCOCC3)cc2c(=O)n1Cc1ccc(OC)cc1`, which AC50 is on record?
A: 5.01 µM (active)

Q: For `CCOC(=O)CN(C(=O)CCC(=O)Nc1cc(C)on1)C(C(=O)NC1CCCC1)c1cccnc1` (centres undefined), which activity, negative = inhibition is on record?
A: -13% [at 2.29 µM]

Q: Which AC50 does the source give for `O=C(NCCN1CCOCC1)c1nn2c(c1Cl)NC(c1ccccc1)CC2C(F)(F)F` (centres undefined) here?
A: 7.08 µM (active)

Q: How did the AC50 turn out when `Cn1c(CN2CCOCC2)nnc1SCc1ccccc1` was run?
A: 10 µM (active)

Q: Which activity, negative = inhibition does the source give for `O=C(O)[C@@H]1[C@@H]2C[C@@H]3[C@@H](OC(=O)[C@@H]31)[C@H]2Br` here?
A: -5.69% [at 11.4 µM]

Q: Which activity, negative = inhibition does the source give for `C=CCn1c(Cc2c[nH]c3ccccc23)nnc1SCC(=O)NCc1ccccc1` here?
A: -3.87% [at 2.29 µM]

Q: For `CC(=O)N1CCN(c2nc(C)nc3sc4c(c23)CCC(C)C4)CC1` (centres undefined), which AC50 is on record?
A: inactive

Q: Which activity, negative = inhibition does the source give for `COC(=O)[C@H](CCSC)NC(=O)C/C=C\[C@@H](C)CO` here?
A: -19.4% [at 11.4 µM]

Q: `Cc1ccc(C)c(/C(=N\N=C(N)N)C2CC2)c1` was tested. Which activity, negative = inhibition did it give?
A: -27% [at 11.4 µM]

Q: How did the AC50 turn out when `Fc1ccc(COc2ccc(Br)cc2CNCc2ccncc2)cc1` was run?
A: 0.562 µM (active)

Q: With `CN(C)c1ccc(-c2cc(N(C)Cc3ccco3)ncn2)cc1` as the compound, how does the AC50 read?
A: 12.6 µM (active)

Q: With `COC(=O)C/C=C\[C@@H](C)[C@@H](/C=N\O[C@@H](C)CN1CCCCc2nc(C)c(C)cc21)NS(=O)(=O)c1ccc(C)cc1` as the compound, how does the AC50 read?
A: 3.98 µM (active)

Q: For `Cc1oc(-c2cccs2)[n+]([O-])c1C`, which AC50 is on record?
A: inactive

Q: How did the AC50 turn out when `Cn1cnnc1SCC(=O)OCN1C(=O)c2ccccc2C1=O` was run?
A: inactive

Q: With `COc1ccc2[nH]cc(CCNc3nc(-c4ccccc4OC)nc4ccccc34)c2c1` as the compound, how does the AC50 read?
A: 2.51 µM (active)

Q: For `N[C@@H]1[C@@H]2[C@@H]3C[C@H]4N(CC[C@@]14C(=O)C(=O)O)CC3=CCO[C@@H]2CC(=O)O`, which activity, negative = inhibition is on record?
A: -11.7% [at 11.4 µM]

Q: `O=C(Nc1cccc(F)c1)N1CC[C@@]2(CCCN(C(=O)c3cnccn3)C2)C1` was tested. Which AC50 did it give?
A: 12.6 µM (active)

Q: For `CC(N)=O`, which AC50 is on record?
A: inactive

Q: `Cc1cc(C)c(C#N)c(SCC(=O)C(C)(C)C)n1` was tested. Which activity, negative = inhibition did it give?
A: -0.356% [at 2.29 µM]

Q: For `CC(C)OCCCN1CN(S(=O)(=O)c2cccc(Cl)c2)c2nc3ccccc3nc21`, which AC50 is on record?
A: 7.94 µM (active)

Q: `O=C(O)CCSC1=NCCN1` was tested. Which activity, negative = inhibition did it give?
A: -3.67% [at 11.4 µM]

Q: How did the AC50 turn out when `CC(C)CC1CC(=O)OC1(C)C(=O)CSc1nc2ccccc2s1` (centres undefined) was run?
A: 15.8 µM (active)

Q: Which activity, negative = inhibition does the source give for `CC(Sc1nc(NCc2ccccc2)nc(N(C)C)n1)C(=O)Nc1ccccc1` (centres undefined) here?
A: -9.99% [at 2.29 µM]

Q: Which AC50 does the source give for `CN1CCN(c2ncc3ncc(=O)n(C[C@H]4CCCO4)c3n2)CC1` here?
A: inactive

Q: With `COC(=O)[C@H]1C[C@@H]1[C@H](NC(=O)c1cc(C)nn1C)c1ccccc1` as the compound, how does the AC50 read?
A: 6.31 µM (active)

Q: For `CN(C)CCN(Cc1cccs1)c1ccccn1`, which AC50 is on record?
A: inactive

Q: With `C/C(=N\N1CCN(C2c3ccccc3-c3ccccc32)CC1)c1ccncc1` as the compound, how does the AC50 read?
A: 1 µM (active)

Q: How did the AC50 turn out when `O=S(=O)(c1cccc2c(Cl)cccc12)N1CCCNCC1` was run?
A: 5.01 µM (active) and 3.98 µM (active)

Q: `c1ccc(SC(Sc2ccccc2)c2ccc3c(c2)OCO3)cc1` was tested. Which AC50 did it give?
A: 2.51 µM (active)

Q: Which activity, negative = inhibition does the source give for `NC1=N[C@H](c2ccc(Cl)cc2)N(c2ccc(S(=O)(=O)Nc3ncccn3)cc2)C(N)=N1` here?
A: 6.25% [at 11.4 µM]

Q: Which AC50 does the source give for `O=C(c1cnccn1)N1CCC[C@@]2(CCN(Cc3cc(C(F)(F)F)cc(C(F)(F)F)c3)C2)C1` here?
A: 7.94 µM (active)

Q: For `Cc1ccc(NS(=O)(=O)c2cc(C(=O)NCc3ccccn3)ccc2Cl)cc1`, which AC50 is on record?
A: 3.98 µM (active)

Q: Which AC50 does the source give for `CC(=O)N1CC2(CC2)CC1c1ccccc1` (centres undefined) here?
A: inactive

Q: For `COc1ccc(C(=O)Nc2ccc3c(c2)nc(CN2CCN(C(C)=O)CC2)n3C)cc1`, which activity, negative = inhibition is on record?
A: -0.562% [at 2.29 µM]

Q: How did the activity, negative = inhibition turn out when `CN(C)CCNS(=O)(=O)N(C)C` was run?
A: -13.5% [at 11.4 µM]

Q: For `CC1CCCCN1c1nc(-c2ccncc2)nc2ccccc12` (centres undefined), which AC50 is on record?
A: 0.631 µM (active)

Q: Which AC50 does the source give for `CC12CCC(C(=O)Nc3cccc4ccccc34)(C1Br)C2(C)C` (centres undefined) here?
A: 11.2 µM (active)

Q: How did the AC50 turn out when `CC(C)CN(C)c1nc(N)c(C(=O)N=C(N)N)nc1Cl` was run?
A: inactive

Q: Which AC50 does the source give for `O=S(=O)(c1ccccc1)N1CCC2(CCCN(Cc3nccs3)C2)CC1` here?
A: 3.16 µM (active)

Q: Which activity, negative = inhibition does the source give for `O=C(Nc1ccc2ncccc2c1)Nc1ccc2ncccc2c1` here?
A: -24.8% [at 11.4 µM]

Q: Which activity, negative = inhibition does the source give for `NC(=O)CNC(=O)[C@@H]1CC2(CC(c3ccccc3)=NO2)CN1C(=O)c1ccc(Br)cc1` (some centres undefined) here?
A: -5.09% [at 11.4 µM]

Q: How did the activity, negative = inhibition turn out when `COC(=O)c1cc(/C=C/c2ccccc2)on1` was run?
A: -3.05% [at 2.29 µM]

Q: How did the AC50 turn out when `O=C(Nc1ccc2nc(SCc3ccc(Cl)cc3)sc2c1)c1ccccc1C(=O)N1CCOCC1` was run?
A: 7.94 µM (active)

Q: `CCOC(=O)c1cc2c(C(F)(F)F)cc(-c3ccccc3)nc2o1` was tested. Which activity, negative = inhibition did it give?
A: -1.96% [at 2.29 µM]

Q: `C[C@@H](CCC(=O)O)C(=O)O` was tested. Which activity, negative = inhibition did it give?
A: -7.96% [at 11.4 µM]

Q: How did the AC50 turn out when `COc1ccccc1CNc1ncnc2ccc(-c3ccccc3OC)cc12` was run?
A: 6.31 µM (active)

Q: Which AC50 does the source give for `Cc1ccccc1-c1nccc(NCc2cccs2)n1` here?
A: 2 µM (active)

Q: How did the activity, negative = inhibition turn out when `O=C1C[C@@H](O)[C@@H](O)[C@H]2[C@@H]3C(=O)N(C4CCCCC4)C(=O)[C@@H]3CC[C@H]12` was run?
A: -5.08% [at 11.4 µM] and -17.3% [at 11.4 µM] and -26.5% [at 11.4 µM]

Q: With `Cc1ccc(C2C3=C(CCCC3=O)Nc3nc(SCC(=O)NCc4ccco4)[nH]c(=O)c32)cc1` (centres undefined) as the compound, how does the AC50 read?
A: 7.94 µM (active)

Q: For `CCOc1ccccc1NC(=O)CSc1nnc(-c2cnccn2)n1C`, which AC50 is on record?
A: 8.91 µM (active)

Q: `O=C(O)CSc1ncnc2sc3c(c12)CCC3` was tested. Which AC50 did it give?
A: inactive

Q: `CCOc1ccc(N=C2NC(=O)C(CC(=O)O)S2)cc1` (centres undefined) was tested. Which AC50 did it give?
A: inactive

Q: `FC(F)(F)c1nc2ccccc2nc1N/N=C\c1ccccc1` was tested. Which AC50 did it give?
A: 15.8 µM (active)

Q: With `CSc1ccc(C#N)cc1NC(=O)c1cccc(Cl)c1` as the compound, how does the AC50 read?
A: 25.1 µM (active)

Q: `CCOc1cc(S(=O)(=O)N(Cc2ccccc2)Cc2ccccc2)c(OCC)cc1-n1cnnn1` was tested. Which AC50 did it give?
A: 12.6 µM (active)

Q: `NC(=O)[C@@H]1CCCN1Cc1ccc2c(c1)OCO2` was tested. Which activity, negative = inhibition did it give?
A: -37.8% [at 11.4 µM]

Q: With `COC(=O)[C@]1(C)CCC(c2ccc(C)cc2)=C(CC(=O)O)C1` as the compound, how does the activity, negative = inhibition read?
A: -9.37% [at 11.4 µM]

Q: How did the AC50 turn out when `N#C/C(=C\c1c[nH]c2ccccc12)C(=O)c1ccc(O)c(O)c1` was run?
A: 7.94 µM (active)

Q: Which AC50 does the source give for `O=C(C/C=N/OCc1ccc(Cl)cc1Cl)c1ccc(Cl)cc1` here?
A: 25.1 µM (active)

Q: With `COC(=O)c1ccc(NC(=S)N2CCN(Cc3cccc(C)c3)CC2)cc1` as the compound, how does the AC50 read?
A: 12.6 µM (active)

Q: How did the AC50 turn out when `CC(C)N=c1scc(-c2ccco2)n1/N=C/c1ccc(O)c(O)c1` was run?
A: 12.6 µM (active)

Q: With `Cc1nc(NS(=O)(=O)c2ccccc2C)c2c3c(sc2n1)CCC3` as the compound, how does the AC50 read?
A: 8.91 µM (active)

Q: `CCCNC(=O)OC[C@@H]1O[C@H](CCO/N=C\[C@@H](C)[C@H](OCc2ccccc2)C(C)C)C=C[C@@H]1Oc1ccc(OC)cc1` was tested. Which AC50 did it give?
A: 3.98 µM (active)

Q: How did the AC50 turn out when `COc1ccc(CNc2ncncc2-c2c(C)noc2C)c(OC)c1` was run?
A: 1.26 µM (active)

Q: Which AC50 does the source give for `O=C(OCCN1CCOCC1)C1(c2ccccc2)CCCCC1` here?
A: 3.16 µM (active) and 1.58 µM (active)

Q: Which activity, negative = inhibition does the source give for `Cc1scc2c1N(C(=O)CN1CCN(C)CC1)c1ccccc1NC2=O` here?
A: -13.5% [at 25.6 µM]

Q: Which AC50 does the source give for `O=C(Nc1cccc(F)c1)N1CC[C@@]2(CCCN(C(=O)c3cc(C(F)(F)F)cc(C(F)(F)F)c3)C2)C1` here?
A: 15.8 µM (active)

Q: Which activity, negative = inhibition does the source give for `Cc1ccc(-c2csc(N/N=C/c3ccco3)n2)cc1` here?
A: -6.49% [at 2.29 µM]

Q: How did the AC50 turn out when `O=C(NC(Cc1ccccc1)C(=O)O)/C(=C\c1ccco1)NC(=O)c1ccc(Br)cc1` (centres undefined) was run?
A: inactive

Q: For `COc1ncc2nc(CCc3ccccc3)c(=O)n(CCc3ccccc3)c2n1`, which AC50 is on record?
A: 3.16 µM (active)

Q: `CCOc1ccc(C(=O)CN2CCN(S(=O)(=O)c3ccc(F)cc3)CC2)cc1` was tested. Which AC50 did it give?
A: 6.31 µM (active)

Q: `COc1ccc(-c2nc3cnc(N4CCN(C)CC4)nc3n(Cc3cccs3)c2=O)cc1` was tested. Which AC50 did it give?
A: inactive

Q: For `O=C(c1cccc(F)c1)N1CCC[C@@]2(CCN(Cc3nccs3)C2)C1`, which AC50 is on record?
A: 7.94 µM (active)

Q: `C/C(=N\OC(=O)c1ccccc1F)c1nccs1` was tested. Which AC50 did it give?
A: inactive

Q: How did the AC50 turn out when `COc1ccccc1N1CCN(CCCCNC(=O)c2ccc3ccccc3c2)CC1` was run?
A: inactive

Q: For `COc1ccc(NC(=O)CC#N)cc1OC`, which AC50 is on record?
A: inactive

Q: Which AC50 does the source give for `CC(C)Oc1ccc(C(=O)Nc2ccc(NC(=O)c3ccco3)c(Cl)c2)cc1` here?
A: inactive
